Among the data in PubChem BioAssay (Tox21) are Potency and outcome values, retold here.

The nature of assay [1]: qHTS assay to identify small molecule antagonists of the estrogen receptor alpha (ER-alpha) signaling pathway using the BG1 cell line in the presence of 0.1 nM 17-beta-estradiol - cell viability counter screen (AID 1259241). Also: nearly all actives have a fitted effect of over 40% in size. In short, it runs like this:
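CellTiter-Fluor read (30 min, 37C) on ER-alpha/ERE-luc VM7Luc4E2 cells; 22 hr compound treatment; agonist 0.1 nM E2 final; same-well multiplex.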
For orientation: Quantitative high-throughput screening tests each substance at several concentrations.

The nature of assay [2]: qHTS assay to identify small molecule antagonists of the androgen receptor (AR) signaling pathway using the MDA cell line in the presence of 0.5 nM R1881 - cell viability counter screen (AID 1259242). Also: nearly all actives have a fitted effect of over 45% in size. In short, it runs like this: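 qHTS format. MDA-kb2 (MMTV-luc, AR/GR responsive) + cpd + 0.5 nM R1881 final, 16 hr 37C/0% CO2 → CellTiter-Fluor 30 min → fluorescence intensity.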

Assay [3] deals with Estrogen receptor (Homo sapiens) (UniProt P03372). As to the kind of experiment: qHTS assay to identify small molecule antagonists of the estrogen receptor alpha (ER-alpha) signaling pathway using the BG1 cell line in the presence of 0.1 nM 17-beta-estradiol (AID 1259244). Also: nearly all actives have a fitted effect of over 50% in size. Also: potency is read from the fitted curve at half-maximal effect. The method in brief: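 Reporter is a stably transfected luciferase under four estrogen responsive elements in VM7Luc4E2 cells expressing native full-length ER-alpha; inhibition of 0.1 nM (final) 17beta-estradiol-driven signal over 22 h is read by luminescence.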

Assay [4] can be described thus: qHTS assay to identify small molecule HDAC inhibitors (AID 1259364).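 Also: wild-type HCT-116 cells with endogenous class I/II HDAC activity; top concentration of the series differs between compounds; nearly all actives have a fitted effect of over 45% in size.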 The method in brief: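 Quantitative high-throughput format: overnight-seeded HCT-116 cells got compounds for 2 hr at 37C; HDAC-Glo I/II reagent added, 30 min RT, luminescence measured.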
Assay [5] in a line: qHTS assay to identify small molecule agonists of the sonic hedgehog signaling (Shh) pathway - cell viability counter screen (AID 1259366). Also: nearly all actives have a fitted effect of over 50% in size. In short, it runs like this: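 Fluorescence from CellTiter-Fluor reports live cells in this counter screen. NIH/3T3-derived Gli1-Luc reporter cells receive test compounds for 24hr at 37C; reagent goes in at 23hr.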
Assay [6] is described as follows: qHTS assay to identify small molecule antagonists of the sonic hedgehog signaling (Shh) pathway - cell viability counter screen (AID 1259367). Also: nearly all actives have a fitted effect of over 55% in size. The method in brief: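 CellTiter-Fluor signal in conditioned medium-stimulated 3T3 Gli1-Luc cells, 23 hr compound exposure, 37C.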
Assay [7] in a line: qHTS assay to identify small molecule agonists of the sonic hedgehog signaling (Shh) pathway (AID 1259368; calls by dose curve;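 also: NIH/3T3-derived 3T3Gli1-Luc cells carrying a stable Gli1-driven firefly luciferase reporter; series mostly up to about 92 µM; nearly all actives have a fitted effect of over 15% in size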). In short, it runs like this: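 Quantitative high-throughput format using a Gli1-driven firefly luciferase reporter line derived from NIH/3T3 cells. After a 24 hr compound treatment at 37 C and 5% CO2, luminescence reported Gli1 response element activity.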
The nature of assay [8]: qHTS assay to identify small molecule antagonists of the sonic hedgehog signaling (Shh) pathway (AID 1259369; calls by dose curve; also: nearly all actives have a fitted effect of over 45% in size). The method in brief:
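Stable Gli1-Luc reporter NIH/3T3 clone; quantitative HTS in stimulated mode with conditioned medium. Luminescence measured after 24hr compound treatment at 37 C.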

Assay [9] has as its target Estrogen receptor beta (Homo sapiens) (UniProt Q92731). Put plainly: qHTS assay to identify small molecule antagonists of the estrogen receptor beta (ER-beta) signaling pathway (AID 1259378; active = well fitted inhibition curve with a large enough effect in the signal ratio in the repeat runs, not every such curve was filed as active; the % refers to the signal ratio). The method in brief: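 Antagonist mode: compounds added to beta-lactamase reporter HEK293T ER-beta-UAS cells stimulated with E2 (1nM final), 16 hr at 37C. LiveBLAzer B/G FRET substrate, 2 hours room temperature, fluorescence read-out.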

Assay [10] in a line: qHTS assay to identify small molecule agonists of the androgen receptor (AR) signaling pathway in the presence of an antagonist - cell viability counter screen (AID 1259379).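 Also: MDA-kb2 human breast cancer cells carrying an MMTV luciferase reporter; series mostly up to about 92 µM; nearly all actives have a fitted effect of over 25% in size.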 The method in brief: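 Nilutamide-containing (3.0uM final) MDA-kb2 cultures, 3,000 cells/well, were treated with compounds across 15 concentrations. After 16 hr at 37C with no CO2, cell viability was determined by CellTiter-Fluor fluorescence in the luciferase assay wells.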

Assay [11] in a line: qHTS assay to identify small molecule agonists of the estrogen receptor beta (ER-beta) signaling pathway - cell viability counter screen (AID 1259380). Also: nearly all actives have a fitted effect of over 30% in size. Also: potency is read from the fitted curve at half-maximal effect. In short, it runs like this: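 Steps: plate ER-beta-UAS-bla HEK293T cells, rest 6 hr; add compounds in DMSO; incubate 16 hr at 37C, 5% CO2; add FRET substrate 2 hr; add CellTiter-Glo, wait 30 min at room temperature; read luminescence.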

Assay [12] is described as follows: qHTS assay to identify small molecule antagonists of the estrogen receptor beta (ER-beta) signaling pathway - cell viability counter screen (AID 1259382). Also: series mostly up to about 92 µM; nearly all actives have a fitted effect of over 55% in size. In short, it runs like this: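 Viability is scored by CellTiter-Glo luminescence (30 min, room temperature) in ER-beta-UAS-bla HEK293T wells already read for reporter fluorescence. Compound exposure lasts 16 hr at 37C alongside 1nM 17-beta-estradiol in charcoal-stripped serum medium.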

The target in assay [13] is Estrogen receptor (Homo sapiens) (UniProt P03372). As to the kind of experiment: qHTS assay to identify small molecule agonists of the estrogen receptor alpha (ER-alpha) signaling pathway in the presence of an antagonist (AID 1259383; calls by dose curve; also: top concentration of the series differs between compounds; nearly all actives have a fitted effect of over 15% in size). In short, it runs like this: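 Readout was ERE-driven luciferase luminescence in VM7Luc4E2 cells, which express full-length ER-alpha endogenously. Compounds were tested at 15 concentrations for 22hr alongside 10.0nM ICI-182,780 (final concentration).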

A short description of assay [14]: qHTS assay to identify small molecule agonists or antagonists of the thyroid stimulating hormone receptor (TSHR) signaling pathway - wild type cell line counter screen (AID 1259384; calls by dose curve). The method in brief:
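Counter screen in untransfected Hek293: compounds (15-point titration, triplicate) plus phosphodiesterase inhibitor Ro20-1724 added after 18 h plating; 30 min RT. Intracellular cAMP via competitive d2/cryptate immunoassay, 1 h incubation.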

The target of assay [15] is Thyrotropin receptor (Homo sapiens) (UniProt P16473). Put plainly: qHTS assay to identify small molecule antagonists of the thyroid stimulating hormone receptor (TSHR) signaling pathway (AID 1259385; calls by dose curve; also: nearly all actives have a fitted effect of over 20% in size). The method in brief: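 Antagonist mode: compound-treated TSHR-expressing HEK293 cells were stimulated with 1.5 ng/mL TSH (final) in presence of Ro20-1724 for 30 min at RT. HTRF cAMP detection after 1 h; each compound tested at 15 concentrations, triplicate.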

Assay [16] in a line: qHTS assay to identify small molecule HDAC inhibitors - cell viability counter screen (AID 1259365). Also: series mostly up to about 92 µM; nearly all actives have a fitted effect of over 50% in size. In short, it runs like this: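 To flag cytotoxic hits, 1,500 wild-type HCT-116 cells per well, plated the day before, receive test compounds for 2hr at 37 C before CellTiter-Glo reagent and a luminescence read.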
Assay [17] concerns the target Estrogen receptor beta (Homo sapiens) (UniProt Q92731). Put plainly: qHTS assay to identify small molecule agonists of the estrogen receptor beta (ER-beta) signaling pathway (AID 1259377; active = well fitted activation curve with a large enough effect in the signal ratio in the repeat runs, not every such curve was filed as active; the % refers to the signal ratio). In short, it runs like this: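 Screening used GripTite ER-beta-UAS-bla cells held in 2% charcoal-stripped FBS medium. After overnight (16 hr) compound incubation at 37C, beta-lactamase activity was detected with a FRET substrate by fluorescence.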

Unmarked numbers belong to inactive results. Records with an inconclusive call do not appear. Calls of active or inactive are those of the source. Unless noted, calls follow the shape of the dose curve; as a rule, active = well fitted curve in the direction sought with a large enough effect in the repeat runs; inconclusive = weak or mixed curves; inactive = no such curve, though single readings can be large; an effect the other way counts as inactive or inconclusive.

Chain of Thyrotropin receptor (Homo sapiens) (P16473 whole entry, looked up): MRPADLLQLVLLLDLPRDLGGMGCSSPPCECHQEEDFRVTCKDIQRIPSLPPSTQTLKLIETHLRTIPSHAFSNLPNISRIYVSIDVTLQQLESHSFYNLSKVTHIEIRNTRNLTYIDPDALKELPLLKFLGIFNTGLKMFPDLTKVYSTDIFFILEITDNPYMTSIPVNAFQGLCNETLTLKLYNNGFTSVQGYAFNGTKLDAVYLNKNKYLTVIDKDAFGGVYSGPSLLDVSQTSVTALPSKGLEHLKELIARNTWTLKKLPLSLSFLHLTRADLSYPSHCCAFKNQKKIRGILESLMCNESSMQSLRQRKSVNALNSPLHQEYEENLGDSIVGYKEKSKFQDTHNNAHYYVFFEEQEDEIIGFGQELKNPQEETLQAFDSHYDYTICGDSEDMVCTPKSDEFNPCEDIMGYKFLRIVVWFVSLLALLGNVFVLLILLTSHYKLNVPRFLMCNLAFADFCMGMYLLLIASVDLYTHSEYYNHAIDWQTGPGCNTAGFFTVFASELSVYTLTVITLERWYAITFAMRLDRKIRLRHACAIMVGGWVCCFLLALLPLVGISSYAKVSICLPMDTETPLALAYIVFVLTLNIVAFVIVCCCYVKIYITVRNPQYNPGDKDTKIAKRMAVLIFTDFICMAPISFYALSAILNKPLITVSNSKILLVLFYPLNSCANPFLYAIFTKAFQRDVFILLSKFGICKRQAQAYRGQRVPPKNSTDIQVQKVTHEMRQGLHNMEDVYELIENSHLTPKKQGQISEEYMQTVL
Chain of Estrogen receptor (Homo sapiens) (P03372 whole entry, looked up): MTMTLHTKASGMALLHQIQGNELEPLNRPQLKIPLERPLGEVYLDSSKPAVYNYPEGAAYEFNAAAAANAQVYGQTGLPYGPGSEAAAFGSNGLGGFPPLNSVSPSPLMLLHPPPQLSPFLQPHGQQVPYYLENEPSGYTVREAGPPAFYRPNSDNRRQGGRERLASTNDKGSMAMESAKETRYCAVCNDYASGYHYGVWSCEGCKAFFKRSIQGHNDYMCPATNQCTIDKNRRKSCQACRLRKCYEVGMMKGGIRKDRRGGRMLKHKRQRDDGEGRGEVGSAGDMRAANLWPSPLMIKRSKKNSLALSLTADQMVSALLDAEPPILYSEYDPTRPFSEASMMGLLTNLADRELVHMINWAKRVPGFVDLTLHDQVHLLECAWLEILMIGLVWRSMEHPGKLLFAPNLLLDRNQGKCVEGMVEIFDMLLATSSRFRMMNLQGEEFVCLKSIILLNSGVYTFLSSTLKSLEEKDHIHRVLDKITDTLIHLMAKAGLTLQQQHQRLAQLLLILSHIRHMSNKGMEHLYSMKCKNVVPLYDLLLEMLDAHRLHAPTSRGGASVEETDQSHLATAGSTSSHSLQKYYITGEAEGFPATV
Chain of Estrogen receptor beta (Homo sapiens) (Q92731 whole entry, looked up): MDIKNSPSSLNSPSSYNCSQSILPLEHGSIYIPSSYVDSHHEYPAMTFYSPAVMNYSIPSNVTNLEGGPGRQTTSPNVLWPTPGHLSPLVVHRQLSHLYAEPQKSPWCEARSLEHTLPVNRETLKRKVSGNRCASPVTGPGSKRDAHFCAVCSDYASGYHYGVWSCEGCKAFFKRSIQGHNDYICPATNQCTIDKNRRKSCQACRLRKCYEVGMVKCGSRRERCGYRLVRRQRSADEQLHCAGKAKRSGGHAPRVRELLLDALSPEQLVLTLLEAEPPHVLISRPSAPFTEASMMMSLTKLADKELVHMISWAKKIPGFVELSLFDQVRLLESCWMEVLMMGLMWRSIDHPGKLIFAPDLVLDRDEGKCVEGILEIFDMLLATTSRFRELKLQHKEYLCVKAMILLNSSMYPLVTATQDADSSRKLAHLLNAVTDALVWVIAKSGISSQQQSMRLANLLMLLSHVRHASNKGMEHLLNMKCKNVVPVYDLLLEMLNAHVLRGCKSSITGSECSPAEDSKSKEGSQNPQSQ

In the case of `Cc1cccc(OCCOc2cccc(C)c2)c1`, the Potency entry in assay [1], in assay [2], in assay [3], in assay [4], in assay [5] and in assay [6] was “inactive” each time. For the same molecule, the Potency result in assay [8], in [9], in assay [10], in assay [11], in assay [12] and in assay [13] was “inactive” each time. The Potency entry in assay [14] and in assay [15] was “inactive” in each case. Moreover, the result in [7] was inactive.
Turning to `O=C1c2cccc(O)c2C(=O)c2c(O)cc(CO)cc21`, the Potency result in assay [1], in assay [2], in assay [3], in [4], in [5] and in [6] was “inactive” in each case. Besides, the Potency entry in assay [8], in [12], in assay [13], in [14] and in assay [15] was “inactive” throughout. Also, the call in [7] was inactive.
Consider `O=c1c2ccccc2nnn1CCl`, for which the Potency entry in assay [1], in assay [2], in assay [3], in assay [5], in assay [6] and in [8] was “inactive” throughout. In addition, the Potency result in assay [17], in [9], in [10], in [11], in assay [12] and in assay [13] was “inactive” each time. For the same molecule, the Potency result in assay [14] and in [15] was “inactive” throughout. Besides, the outcome in [16] and in assay [7] was inactive.
As for `CC(C)(C)c1ccc(OCC2CO2)cc1` (stereo not drawn), the Potency entry in assay [1], in assay [2], in [3], in [4], in [5] and in [8] was “inactive” throughout. Besides, the Potency result in assay [17], in assay [9], in assay [10], in assay [12], in [14] and in [15] was “inactive” each time. In addition, the outcome in assay [16] and in [7] was inactive.
As for `O=C(Cl)c1c(Cl)cccc1Cl`, the Potency result in assay [1], in [2], in assay [3], in assay [5], in assay [6] and in assay [8] was “inactive” throughout. For the same molecule, the Potency entry in assay [10], in assay [11], in assay [13] and in assay [15] was “inactive” throughout. Besides, the call in assay [16] was inactive.
On to `CCOc1ccc2[nH]cc(C(=O)NCc3ccccc3)c(=O)c2n1`, for which the Potency entry in assay [1], in [2], in assay [4], in assay [5], in assay [6] and in assay [10] was “inactive” in each case. For the same molecule, the Potency result in [11], in assay [12], in assay [14] and in [15] was “inactive” each time. In addition, the Potency in assay [3] was 54.5 µM (active). Further, the molecule was classed as inactive in [7].
With `CC(=O)[C@@]1(O)CC[C@H]2[C@@H]3C[C@H](C)C4=CC(=O)CC[C@]4(C)[C@H]3CC[C@@]21C`, the Potency result in assay [1], in assay [2], in assay [3], in assay [4], in [5] and in assay [6] was “inactive” each time. In addition, the Potency result in [17], in assay [9], in [10], in assay [11], in [12] and in assay [13] was “inactive” in each case. The Potency result in assay [14] and in [15] was “inactive” in each case. Further, the call in assay [16] and in assay [7] was inactive.
For the molecule `CC(=O)CC(=O)c1ccccc1`, the Potency result in [1], in [2], in [3], in [4], in [5] and in assay [6] was “inactive” throughout. The Potency result in assay [17], in assay [9], in assay [10], in assay [11], in [12] and in assay [14] was “inactive” each time. Also, the molecule was classed as inactive in assay [16] and in assay [7].
With `SC1CCCC1`, the Potency entry in assay [1], in assay [2], in assay [3], in assay [4], in assay [5] and in assay [6] was “inactive” each time. The Potency entry in assay [8], in assay [17], in [9], in [10], in [11] and in assay [12] was “inactive” in each case. Further, the Potency result in assay [13], in [14] and in assay [15] was “inactive” each time. Moreover, in assay [7], the outcome was inactive.
For the molecule `CC/C(=C\C(=N/O)C(N)=O)C(C)[N+](=O)[O-]` (stereo not drawn), the Potency result in [1], in assay [2], in [3], in assay [4], in assay [5] and in assay [6] was “inactive” in each case. Moreover, the Potency result in assay [9], in [10], in assay [11], in [14] and in [15] was “inactive” each time. Moreover, the call in assay [16] and in assay [7] was inactive.
In the case of `OCC1CC2CC1C1CCC(CO)C21` (stereo not drawn), the Potency entry in [1], in assay [2], in assay [3], in [4], in [5] and in [6] was “inactive” each time. In addition, the Potency entry in assay [8], in [10], in assay [13] and in assay [15] was “inactive” throughout. The result in [7] was inactive.
Regarding `O=C(O)C(c1ccc(Cl)cc1)c1ccc(Cl)cc1`, the Potency result in [1], in assay [2], in assay [3], in [5], in assay [6] and in assay [8] was “inactive” in each case. Also, the Potency entry in [17], in assay [9], in assay [10], in assay [13], in assay [14] and in assay [15] was “inactive” in each case. Moreover, the molecule was called inactive in assay [16] and in assay [7]. The Potency in assay [11] was 61.1 µM (active).
As to `Oc1ccc2c(c1)OCO2`, the Potency result in assay [1], in [2], in assay [3], in [4], in [5] and in [6] was “inactive” throughout. In addition, the Potency result in [10], in assay [11], in assay [12], in assay [13], in assay [14] and in [15] was “inactive” throughout. The molecule was called inactive in assay [7].
